Results reported in the antibiotic and cytotoxicity screens of Wong et al. (2023).
Among all 39,000 compounds or so, about 3,300 (8.5%) were called active. The entries come from a sample that favours actives as a whole.

Test system: HepG2
Assay: cytotoxicity call (relative viability < 0.9)
Details: 10 µM

Row | Compound | cytotoxicity call
1 | CC(=O)[C@]1(O)Cc2c(O)c3c(c(O)c2[C@@H](O[C@@H]2C[C@@H](N)[C@H](O)[C@@H](C)O2)C1)C(=O)c1c(O)cccc1C3=O | active
2 | C[C@H](O)C#Cc1ccc2c(c1)O[C@H](CN(C)C(=O)CN(C)C)[C@@H](C)CN([C@H](C)CO)S2(=O)=O | inactive
3 | C[C@@H]1CN([C@H](C)CO)C(=O)c2cc(NS(=O)(=O)c3ccc(Cl)cc3)ccc2O[C@@H](C)CCCCO[C@H]1CN(C)Cc1ccc(C(F)(F)F)cc1 | active
4 | C[C@H](CO)N1C[C@H](C)[C@H](CN(C)C(=O)C2CCCCC2)OCCCC[C@H](C)Oc2ccc(NC(=O)Nc3ccc(C(F)(F)F)cc3)cc2C1=O | inactive
5 | Cc1cc(C(=O)O)sc1[C@@H](N)C(=O)O | inactive
6 | CS(=O)(=O)N1CCN(Cc2cc3nc(-c4cccc5n[nH]cc45)nc(N4CCOCC4)c3s2)CC1 | active
7 | C[C@@H]1CN([C@@H](C)CO)C(=O)c2cc(C#Cc3cccc(F)c3)cnc2O[C@H]1CN(C)CC1CCOCC1 | inactive
8 | Cc1noc(C)c1NC(=O)N(C)C[C@H]1OCCCC[C@@H](C)Oc2ccc(NC(=O)Nc3cccc4ccccc34)cc2C(=O)N([C@@H](C)CO)C[C@H]1C | inactive
9 | C[C@@H]1CN([C@H](C)CO)C(=O)Cc2cc(NS(=O)(=O)c3ccc(F)cc3)ccc2O[C@@H]1CN(C)C(=O)Nc1cccc2ccccc12 | inactive
10 | C[C@@H]1CCCCO[C@H](CN(C)Cc2ccccc2)[C@@H](C)CN([C@@H](C)CO)C(=O)c2cc(NC(=O)Nc3ccc4c(c3)OCO4)ccc2O1 | inactive
11 | COc1ccc(CN(C)C[C@H]2Oc3c(NC(=O)Nc4ccc(C(F)(F)F)cc4)cccc3C(=O)N([C@@H](C)CO)C[C@@H]2C)cc1 | inactive
12 | C[C@H](CO)N1C[C@H](C)[C@H](CN(C)C(=O)Cc2ccccc2)OCCCC[C@H](C)Oc2ccc(NC(=O)Nc3ccc4c(c3)OCO4)cc2C1=O | active
13 | COc1ccc([C@@H]([C@H](Cc2ccccc2)OC(C)=O)N2C[C@@H](NC(=O)C(Cl)(Cl)Cl)[C@@H]3[C@H]([C@@H]2Cc2ccccc2)N(C)O[C@H]3c2ccccc2)cc1 | inactive
14 | CO[C@H]1CN(C)C(=O)c2ccc(NS(C)(=O)=O)cc2OC[C@@H](C)N(C(=O)C2CCOCC2)C[C@@H]1C | inactive
15 | O=S(=O)(NCC[C@@H]1CC[C@H](NS(=O)(=O)c2ccccc2Cl)[C@H](CO)O1)c1ccc(F)cc1 | inactive
16 | C[C@@H]1CN([C@H](C)CO)C(=O)c2cc(NC(=O)Nc3ccc(C(F)(F)F)cc3)ccc2O[C@@H](C)CCCCO[C@@H]1CN(C)Cc1ccc2c(c1)OCO2 | active
17 | CC1(C)OC2CC(=O)OCC23C1CC(=O)C1(C)C3CCC2(C)C(c3ccoc3)OC(=O)C3OC321 (stereo not given) | inactive
18 | CC(C)(C)NCC(O)COc1nsnc1N1CCOCC1.O=C(O)C=CC(=O)O (stereo not given) | inactive
19 | Cn1cc(-c2cc3c(N4CCN(c5ncc([C@@](C)(N)c6ccc(F)cc6)cn5)CC4)ncnn3c2)cn1 | active
20 | C[C@@H]1CCCCO[C@@H](CN(C)S(=O)(=O)c2cccs2)[C@H](C)CN([C@@H](C)CO)C(=O)c2cc(NS(=O)(=O)c3ccc(Cl)cc3)ccc2O1 | inactive

Row | Compound | cytotoxicity call
21 | COc1ccc(NC(=O)N(C)C[C@H]2Oc3ncc(C#CCN(C)C)cc3C(=O)N([C@H](C)CO)C[C@H]2C)cc1 | inactive
22 | CN(C)S(=O)(=O)N1CCO[C@@H]2CN(c3ncc(F)cn3)C[C@@H]21 | inactive
23 | CCCNC(=O)C[C@@H]1CC[C@@H]2[C@H](COc3ccc(NC(=O)c4ccc5c(c4)OCO5)cc3C(=O)N2C)O1 | inactive
24 | CO[C@@H]1CN(C)C(=O)c2cc(NC(=O)C3CC3)ccc2OC[C@H](C)N(C(=O)C2CCOCC2)C[C@@H]1C | inactive
25 | Cc1ccc(N2CC[C@@H](CN)C2)cc1 | inactive
26 | Cl.Cl.N=C(NCCCCCCNC(=N)NC(=N)Nc1ccc(Cl)cc1)NC(=N)Nc1ccc(Cl)cc1 | active
27 | Cc1ccc(Cn2c3ccccc3c3ccccc32)cc1 | inactive
28 | O=C(C[C@@H]1CC=CCC[C@@H](Cc2ccc(F)cc2)C(=O)OC[C@@H](Cc2c[nH]c3ccccc23)NC1=O)N[C@@H](CO)Cc1ccccc1 | inactive
29 | COc1ccc(NC(=O)Nc2ccc3c(c2)C(=O)N([C@H](C)CO)C[C@H](C)[C@@H](CN(C)C(=O)Nc2cccc4ccccc24)O3)cc1 | inactive
30 | C[C@@H]1CN([C@@H](C)CO)C(=O)c2cc(NC(=O)Nc3cccc4ccccc34)ccc2O[C@@H]1CN(C)Cc1ccc2c(c1)OCO2 | active
31 | C=CCNC(=O)[C@H]1[C@@H]2C(=O)O[C@@H](c3ccccc3)[C@@H](c3ccccc3)N2[C@@H](c2ccccc2OCCO)[C@]12C(=O)Nc1ccc(C#CC3=CCCCC3)cc12 | inactive
32 | C[C@H]1CN([C@@H](C)CO)S(=O)(=O)c2ccc(C#CCN(C)C)cc2O[C@@H]1CN(C)Cc1ccc(F)cc1 | inactive
33 | C[C@@H]1CCCCO[C@@H](CN(C)C(=O)Nc2ccc(F)cc2)[C@@H](C)CN([C@@H](C)CO)C(=O)c2cc(NC(=O)C3CCCCC3)ccc2O1 | inactive
34 | C[C@@H]1CCCCO[C@H](CN(C)C(=O)c2ccccc2)[C@@H](C)CN([C@H](C)CO)C(=O)c2cc(NS(=O)(=O)c3ccccc3)ccc2O1 | inactive
35 | CS(=O)(=O)O.CSc1ccc2c(c1)C(N1CCN(C)CC1)Cc1ccccc1S2 (stereo not given) | active
36 | Cc1ccc(S(=O)(=O)N2C[C@H](O)COC[C@@H]3O[C@H](CC(=O)NCCCN(C)C)CC[C@H]32)cc1 | inactive
37 | C[C@H]1CCCCO[C@H](CN(C)C(=O)Nc2cccc3ccccc23)[C@@H](C)CN([C@@H](C)CO)C(=O)c2cc(NS(=O)(=O)c3cccs3)ccc2O1 | active
38 | CC1(C)C(=O)C=CC2(C)C1C=CC1(C)C2CCC2(C)C(c3ccoc3)OC(=O)C3OC312 (stereo not given) | active
39 | C[C@H]1CN([C@@H](C)CO)C(=O)c2cc(NS(=O)(=O)c3ccc(Cl)cc3)ccc2O[C@H]1CN(C)Cc1ccc(C(F)(F)F)cc1 | inactive
40 | COc1ccccc1CN1C(=O)c2ccccc2[C@@]2(Cc3ccccc3N(C(C)C)C2=O)[C@@H]1c1ccc(CO)cc1 | inactive
